Assay outcomes as filed in PubChem BioAssay.
This excerpt belongs to a sample that is enriched for hits.
PostGolgi yeast: growth inhibition of a yeast mutant, post-Golgi transport screen | post-Golgi transport phenotypic cell assay | inhibition, % at 10 µM | actives 0.9% (n = 98,000) | AID 739; in the data active means inhibition above about 30%;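 further: yeast cells grown in 1536-well plates; yeast grown about 18 h at 30C before absorbance read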
GALR2 blocker: GALR2 (human) receptor antagonism; O43603; GALR2-expressing cells, antagonist mode; inhibition, % at 4 µM; actives 0.39% (n = 140,000); AID 828;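 further: cells stimulated with galanin 1-16 at roughly its EC80; 0% = agonist challenge control and 100% = basal control without agonist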
Target sequence (O43603 whole entry, looked up): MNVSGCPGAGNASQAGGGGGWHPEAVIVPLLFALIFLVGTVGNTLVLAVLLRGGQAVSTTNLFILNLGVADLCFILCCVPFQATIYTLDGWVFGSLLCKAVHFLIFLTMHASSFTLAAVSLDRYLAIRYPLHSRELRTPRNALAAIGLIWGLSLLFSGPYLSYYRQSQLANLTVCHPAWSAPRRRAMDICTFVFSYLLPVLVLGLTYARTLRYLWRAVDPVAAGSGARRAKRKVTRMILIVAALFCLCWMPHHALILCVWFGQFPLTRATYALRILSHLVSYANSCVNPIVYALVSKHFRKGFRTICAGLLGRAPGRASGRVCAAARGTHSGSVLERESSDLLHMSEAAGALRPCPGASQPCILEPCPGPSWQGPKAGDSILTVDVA
S1P2 blocker: S1P2 (human) receptor antagonism; cell-based S1P2 antagonist assay, inhibition at 5 uM; AID 736; actives 0.21% (n = 97,000); inhibition, % at 5 µM; O95136; in the data active means inhibition above about 45%;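 further: CRE beta-lactamase reporter cells expressing human S1P2 stimulated with S1P; 0% = agonist at EC80 alone and 100% = agonist plus reference antagonist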
S1P2 ag: agonists of human S1P2 receptor. O95136. S1P2-expressing cell line, agonist reporter read-out. activation, % at 4.5 µM. actives 0.46% (n = 97,000). AID 729; in the data active means activation above about 16%;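 further: 0% = vehicle low control and 100% = maximal reference agonist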
GALR2 ag: GALR2 (human) receptor agonism | activation, % (concentration not given with the values) | actives 0.48% (n = 140,000) | O43603 | GALR2-expressing cells, agonist activation read-out; in the data active means activation above about 5%, passing the limit was not always enough;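 further: 0% = vehicle buffer wells and 100% = reference agonist at full effect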
PostGolgi ctrl: growth of the yeast control strain, post-Golgi counter-screen. efflux-deficient yeast background strain, growth absorbance A615, 16 h. inhibition, % at 10 µM. actives 5% (n = 98,000). AID 738; in the data active means inhibition above about 30%
GALR2 ant conf: GALR2 (human) antagonism confirmed; shares compounds with GALR2 blocker; GALR2-expressing cells, antagonist mode, inhibition; inhibition, % at 4 µM; actives 60% (n = 480); AID 866;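 further: cells stimulated with galanin at about its EC80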
BLA inh counter: inhibits beta-lactamase reporter in GALR2 antagonist counterscreen; shares compounds with GALR2 blocker; CHO NFAT-BLA reporter, beta-lactamase FRET, thapsigargin-stimulated; inhibition, % at 4.2 µM; actives 36% (n = 480); AID 867;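 active means inhibition above the mean inhibition across tested compounds plus 3 SD, cut at about 27% in these data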;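 further: 0% = 500 nM thapsigargin stimulated wells and 100% = unstimulated BSA only wells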
Numbers without * were called inactive; nt = not tested or not shown. Unless noted, no stated cut-off is given here; in the data, active means inhibition above about 27%; inactive means the rest.

SMILES	PostGolgi yeast	GALR2 blocker	S1P2 blocker	S1P2 ag	GALR2 ag	PostGolgi ctrl	GALR2 ant conf	BLA inh counter
O=C(Nc1ncc(Cc2ccc(SC(F)F)cc2)s1)c1ccc(OC(F)F)cc1	nt	33*	nt	nt	3	nt	8	27*
Cc1cccc(OCCNC(=O)c2cncc(Br)c2)c1	nt	-8	nt	nt	1	nt	nt	nt
Cc1ccc(N2C(=O)/C(=C\c3ccc(C(C)C)cc3)N=C2SC2CCOC2=O)cc1 (configuration not stated)	nt	-20	nt	nt	0	nt	nt	nt
N#CC(C#N)=C1C=CC=CN1/C(=C\c1ccccc1Cl)C(=O)c1ccccc1	nt	73*	nt	nt	-2	nt	89*	99*
CCOc1cnn(-c2cc(Oc3ccc(C)cc3)ncn2)c(=O)c1Cl	5	28*	1	-6	-1	3	3	10
CN(C)c1nc(N2CCN(c3ccc(F)cc3)CC2)c(C#N)c(=O)o1	1	3	16	-5	-3	8	nt	nt
O=C(/C=C/c1ccccc1)Nc1ncn[nH]1	0	30*	28	-3	-4	6	37*	24
COc1ccc(/C=C2\C(=O)N(c3nc(-c4ccc(Br)cc4)cs3)N=C2c2ccccc2)cc1	nt	-8	1	0	-2	nt	nt	nt
COc1ccc(CS(=O)(=O)/C(Cl)=C(/Cl)C(=O)Nc2ccc(OC)nc2)cc1	29	93*	95*	-14	-4	65*	92*	92*
Cn1c(CNC(=O)Nc2cccc(Cl)c2)nnc1SCc1ccccc1	-14	28*	33	-7	-2	1	15	8
Cc1nn(CC(=O)Nc2ccc(Cl)cn2)c(C)c1Br	nt	2	nt	nt	1	nt	nt	nt
Brc1ccccc1-c1nnc(CSc2nncn2-c2ccccc2)o1	7	8	5	-8	-1	24	nt	nt
CCOC(=O)c1c(C)[nH]c(C(=O)COC(=O)COc2ccc(OC)cc2)c1C	nt	-7	nt	nt	-1	nt	nt	nt
COc1ccc(-c2cnc3c(c2)CCC3(C#N)C#N)cc1	nt	31*	nt	nt	1	nt	17	19
CC1C/C(=C\c2cccnc2)C(=O)/C(=C/c2cccnc2)C1 (configuration not stated)	nt	36*	nt	nt	-1	nt	44*	20
COC(=O)c1ccc2c(=O)n(CCCCCC(=O)O)c(=S)[nH]c2c1	nt	1	nt	nt	-3	nt	nt	nt
CCSc1oc(-c2ccco2)nc1S(=O)(=O)c1ccccc1	-14	-4	1	-7	-2	12	nt	nt
COC(=O)c1ccc(COC(=O)c2[nH]c(C)c(C(C)=O)c2C)o1	7	27*	29	-2	0	-6	30*	2
c1ccc(C2CC(c3ccccc3)n3c(nc4ccccc43)N2)cc1 (configuration not stated)	nt	-6	nt	nt	1	nt	nt	nt
O=S(=O)(Nc1cc(Sc2cccc3cccnc23)c(O)c2ccccc12)c1ccc(F)cc1	nt	34*	nt	nt	-2	nt	27	17
Cc1ccc(C(=O)Cn2nnc3ccccc32)cc1	-2	7	2	-5	-2	4	nt	nt
COc1ccc(CNC(=O)C(c2ccncc2)N(C(=O)Cc2cccs2)c2ccccc2C)cc1 (configuration not stated)	23	-3	21	-6	0	6	nt	nt
Cn1c(N)c(C(=O)c2ccc(F)cc2F)c(=O)n(C)c1=O	nt	5	nt	nt	0	nt	nt	nt
Cc1cc(C(=O)CSc2nc3ccccc3[nH]2)c(C)n1CC1CCCO1 (configuration not stated)	-8	43*	66*	-5	-2	2	34*	9
CC1(C)CC(=O)C2=C(C1)N(c1cccc(O)c1)C1=C(C2)C(=O)CC(C)(C)C1	-4	43*	26	0	2	-7	25	25
SMILES	PostGolgi yeast	GALR2 blocker	S1P2 blocker	S1P2 ag	GALR2 ag	PostGolgi ctrl	GALR2 ant conf	BLA inh counter
O=C(CCl)N1N=C(c2ccco2)CC1c1cccs1 (configuration not stated)	nt	29*	nt	nt	-1	nt	33*	18
Cc1ccc(C2CC(=O)Nc3cc4c(cc32)OCO4)o1 (configuration not stated)	4	34*	-17	-5	-2	21	1	1
Cc1ccc(SC(C)C(=O)Nc2ccccc2C(=O)N2CCOCC2)cc1 (configuration not stated)	0	32*	-10	-3	-1	18	8	2
CCOCCCN1C(=O)C(O)=C(C(C)=O)C1c1cccs1 (configuration not stated)	nt	-2	-1	-5	-1	nt	nt	nt
CCOc1ccc2nc(NC(=O)CS(=O)(=O)c3ccc(C)cc3)sc2c1	1	-4	-30	-2	-1	23	nt	nt
COc1cc(OC)nc(-n2ncc(Br)c(Br)c2=O)n1	nt	103*	nt	nt	-2	nt	103*	105*
